The panel holds about 79,000 compounds, 15% with a hit somewhere; the sample as a whole holds those more often. No stated cut-off is given here; in the data, active means growth inhibition above about 70%; inactive means the rest.
Experiments:
[1] = NCI Yeast Anticancer Drug Screen. Data for the rad50 strain (AID 155);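 further: 0% = growth of vehicle-only cultures of the same strain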; details: S. cerevisiae rad50 strain growth inhibition; at 50.0 µM; active compounds read high
Summary of the method: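 A DNA repair-deficient yeast mutant serves as the test organism; compound-induced growth inhibition is calculated against vehicle-treated cells.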

[2] = NCI Yeast Anticancer Drug Screen. Data for the mec2-1 strain (AID 157); details: S. cerevisiae mec2-1 strain, at 50.0 µM, active compounds read high
Summary of the method: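 Using mec2-1 yeast: add compound, measure growth, express inhibition versus vehicle-treated cultures.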

[3] = NCI Yeast Anticancer Drug Screen. Data for the sgs1 mgt1 strain (AID 161);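 further: 0% = growth of cultures given vehicle only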; details: S. cerevisiae sgs1 mgt1 strain, at 50.0 µM, active compounds read high
Summary of the method: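 This yeast growth screen uses a strain with defined DNA-repair lesions; compound-treated growth is compared with vehicle-treated growth.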

[4] = NCI Yeast Anticancer Drug Screen. Data for the cln2 rad14 strain (AID 165);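 further: 0% = growth equal to vehicle treated cultures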; details: S. cerevisiae cln2 rad14 strain, at 50.0 µM, active compounds read high
Summary of the method: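 Yeast strain cln2 rad14, bearing defects in cell cycle control and DNA repair, serves as the test system; values reflect growth inhibition compared with vehicle.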

[5] = NCI Yeast Anticancer Drug Screen. Data for the bub3 strain (AID 167); details: S. cerevisiae bub3 mutant strain, at 50.0 µM, active compounds read high
Summary of the method: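 Inhibition values come from growth of compound-treated mutant yeast normalised to vehicle-treated controls.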

[6] = NCI Yeast Anticancer Drug Screen. Data for the mlh1 rad18 strain (AID 175); details: S. cerevisiae mlh1 rad18 strain growth inhibition; at 50.0 µM; active compounds read high
Summary of the method: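 Steps: expose repair-defective yeast to compound; measure growth; express inhibition against vehicle-treated controls.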

Measured: growth inhibition

CC1=NN(C(=O)c2ccccc2O)C(=O)/C1=C/c1cccc([N+](=O)[O-])c1
inactive: [1] 47.8% | [2] 26.9% | [3] 37.1% | [4] 28.1% | [5] 61.1% | [6] 33.8%

CCOc1ccc(Cc2ccccc2)cc1
inactive: [1] -8.95% | [2] -23.9% | [3] -7% | [4] 1.5% | [5] -8.25% | [6] -5.35%

Cc1cc(C(N)=O)no1
inactive: [1] 1.5% | [2] -2.55% | [3] -5.7% | [4] -10% | [5] 3.9% | [6] -1.05%

Cc1nc2nc[nH]n2c1N=Nc1ccccc1
inactive: [1] -28.3% | [2] -2.55% | [3] -9.5% | [4] -13% | [5] 7.5% | [6] 9.5%

Clc1nc(N2CCCCC2)c2[nH]cnc2n1
inactive: [1] -35.2% | [2] -6.2% | [3] 6.75% | [4] -9.8% | [5] -1.6% | [6] -0.9%

CC(=O)NC(Cc1cc(I)c(OC(C)=O)c(I)c1)C(=O)O (configuration not stated)
inactive: [1] -4.85% | [2] -16.8% | [3] 3.45% | [4] 6% | [5] 12.4% | [6] -0.6%

CCCCc1c(O)c2c(=O)n(C)c(=O)n3c4ccccc4n(c1=O)c23
inactive: [1] -1.55% | [2] -9.7% | [3] -1% | [4] -22.1% | [5] -0.3% | [6] 10.8%

COc1ccc(/C=N/N2CN(C(CC(N)=O)C(=O)O)P(Nc3ncccn3)N=C2N)cc1OC (configuration not stated)
inactive: [1] 7.55% | [2] -3.9% | [3] 0.4% | [4] -20.9% | [5] 6.65% | [6] 8.35%

CCOCCOCCOC(=O)c1ccccc1O
inactive: [1] -6.75% | [2] 1.45% | [3] -4.4% | [4] -14.5% | [5] 11.2% | [6] 4.4%

O=C(Cc1nc2ccccc2nc1CC(=O)c1cccnc1)c1cccnc1
inactive: [1] 6.45% | [2] 18.4% | [3] 16.1% | [4] 23.1% | [5] -3.55% | [6] 25.9%

COC(=O)C1OC(O[C@H]2CC[C@]3(C)[C@H]4CC=C5[C@@H]6CC(C)(C)CC[C@]6(C(=O)OC)[C@H](O)C[C@@]5(C)[C@]4(C)CC[C@H]3C2(C)C)C(O)C(O)C1O (some centres not stated)
inactive: [1] 14.4% | [2] 37.6% | [3] 26.6% | [4] 26.4% | [5] 21.4% | [6] 33.4%

CCCc1cc(OC(=O)c2c(O)cc(OC)cc2CCC)cc(O)c1C(=O)O
inactive: [1] 35.1% | [2] 44.1% | [3] 15.9% | [4] 49.2% | [5] 32% | [6] 24.5%

O=C(O)CCc1ccsc1
inactive: [1] -17.6% | [2] 4.55% | [3] -21.9% | [4] -28.4% | [5] -10.5% | [6] 4.45%

CCN(CC)c1ccc(C)cc1Cl
inactive: [1] -5.7% | [2] 7.5% | [3] -12.2% | [4] -16.8% | [5] 7.05% | [6] 5.55%

O=C1CCC2(CC1)Cc1ccccc1C2O (configuration not stated)
inactive: [1] -8.75% | [2] -8.45% | [3] 18% | [4] 29.4% | [5] -9.35% | [6] -5.5%

CCN(CC)CCn1cnc(C#N)c1N
inactive: [1] 4.45% | [2] 1.05% | [3] -1.35% | [4] -27.6% | [5] 1.65% | [6] -0.2%

CCC(=O)N(O)C(C)(C)C
inactive: [1] 10.8% | [2] 0.65% | [3] 14.7% | [4] 7.55% | [5] 7.2% | [6] 22.1%

O=C(Nc1cccc(Cl)c1)OC1C=CCC1 (configuration not stated)
inactive: [1] 3.4% | [2] 1.75% | [3] 2.65% | [4] -20.1% | [5] -2.15% | [6] -15.5%

O=c1[nH]c2cc(Cl)ccc2nc1/C=C(\O)c1cccc(O)c1
inactive: [1] -3.45% | [2] -5.05% | [3] -8.45% | [4] -4.35% | [5] -4.45% | [6] 10.2%

O=c1[nH]c2cc([N+](=O)[O-])ccc2nc1/C=C(\O)c1ccc(Cl)cc1
inactive: [1] -23.2% | [2] -22.8% | [3] -20.1% | [4] -9.15% | [5] -12.2% | [6] -36.7%

Cc1cc2c(cc1C)NC(=O)CC(c1ccccc1)=N2
inactive: [1] 18% | [2] -7.8% | [3] 4.15% | [4] 3.3% | [5] 28.9% | [6] 10.8%

Nc1ccccc1N
inactive: [1] -7.9% | [2] -13.3% | [3] 14.4% | [4] -4.5% | [5] -29.9% | [6] -0.35%

O=C1c2ccc3ccccc3c2C(=O)c2ccc3ccccc3c21
inactive: [1] -20.6% | [2] -4.5% | [3] -3.65% | [4] -30.2% | [5] -12.3% | [6] -16.8%

S=C1CC(c2ccc(Cl)cc2)Sc2ccccc2N1 (configuration not stated)
inactive: [1] -24.9% | [2] -5.6% | [3] -9.4% | [4] -0.95% | [5] -6.85% | [6] -31.4%

O=S(=O)(c1ccccc1)c1ccc(O)cc1
inactive: [1] -20.8% | [2] -23.8% | [3] -16.9% | [4] -29.8% | [5] -8.35% | [6] -15.7%

O=C(O)c1cccc2c1C(=O)c1c(O)cccc1C2=O
inactive: [1] 35.9% | [2] 19.9% | [3] 42.4% | [4] 25.9% | [5] 13.2% | [6] 30.2%

O=C(Nc1ccc(Cl)cc1)Nc1nnc2nc(C(C(=O)c3ccc(O)cc3O)c3nc4nnc(NC(=O)Nc5ccc(Cl)cc5)n4[nH]c3=O)c(=O)[nH]n12
inactive: [1] 25.6% | [2] 39.9% | [3] 44.2% | [4] 60.9% | [5] 14.7% | [6] 12.3%

COc1ccc(C(C)O)cc1 (configuration not stated)
inactive: [1] 23.2% | [2] 3.2% | [3] 6.25% | [4] 12.9% | [5] -5.65% | [6] 9.15%

O=S1(=O)CC(N2CCOCC2)C2=C(O1)c1sc(-c3ccccc3)nc1CC2 (configuration not stated)
inactive: [1] -16.8% | [2] -7.45% | [3] 14.8% | [4] 14.3% | [5] -4.55% | [6] -3.95%

CC(C)(N)C(=O)O
inactive: [1] 1.2% | [2] 24.5% | [3] 24.6% | [4] -10.9% | [5] -12.1% | [6] -6.85%

CC(C)COC(=O)C(=O)OCC(C)C
inactive: [1] 14.9% | [2] 23.1% | [3] -6.45% | [4] 34% | [5] -5.05% | [6] -14.7%

CCOC(=O)c1cc2c(nc1N)C(=O)CCC2
inactive: [1] -0.1% | [2] 6.25% | [3] 34.2% | [4] 16.9% | [5] 30.9% | [6] -30.9%

CN(C)CC1CCC/C1=N/OC(=O)c1ccccc1 (configuration not stated)
inactive: [1] 6.85% | [2] -6.7% | [3] -20% | [4] -17.9% | [5] -6.4% | [6] 16.9%

COC(=O)CC1OCC=C2CN3CCC45C6=CC(=O)C(=O)C([N+](=O)[O-])=C6NC4C1C2CC35 (configuration not stated)
inactive: [1] 0.8% | [2] -22.4% | [3] -15.4% | [4] 8.3% | [5] -4.8% | [6] -17.8%

CCCC#CCN(CCCC)CCCC
inactive: [1] -8.95% | [2] 0.15% | [3] -3.8% | [4] -7.9% | [5] 58% | [6] -20.1%

O=C(O)/C=C/c1ccncc1
inactive: [1] -1.7% | [2] -6.35% | [3] -7.15% | [4] 3.75% | [5] -0.3% | [6] 5.1%

CC1(C)N=C(C2CCCN2C(=O)OCc2ccccc2)OC1=O (configuration not stated)
inactive: [1] -43% | [2] -20.7% | [3] -38.1% | [4] -1.75% | [5] 12.3% | [6] -28.6%

Cc1cc(=O)c2c(=O)n(-c3ccccc3)[nH]c2[nH]1
inactive: [1] -34.7% | [2] -13.1% | [3] -11.2% | [4] -27.2% | [5] -13.4% | [6] -6.35%

Cc1ccc2c(c1)NC(C1Nc3cc(C)ccc3O1)O2 (configuration not stated)
inactive: [1] -0.3% | [2] -6.8% | [3] -1.25% | [4] -46.5% | [5] -16.9% | [6] -12.2%

Nc1ccc(Cl)cc1Cl
inactive: [1] -28.3% | [2] -7.1% | [3] -33.5% | [4] -34% | [5] -0.1% | [6] -21.3%

COc1cccc(/C=C2/C(=O)N(c3ccc([N+](=O)[O-])cc3)N=C2C)c1
inactive: [1] 34.5% | [2] 5.1% | [3] 37.9% | [4] 11.9% | [5] 14.3% | [6] 43.9%

CCCC(CCC)C(=O)O
inactive: [1] -18% | [2] 3.45% | [3] -8.75% | [4] 7.9% | [5] -10.8% | [6] -1.05%

Source: PubChem BioAssay (NCI)
